Records with an inconclusive call do not appear. Calls of active or inactive are those of the source. Calls come from the whole dose curve; as a rule, active = well fitted cell-killing curve with a large enough effect; inconclusive = small, poorly fitted or top-dose-only effect, or effect the other way; inactive = flat fitted curve, though single readings scatter.
Columns and labels:
Experiment in all cases: Primary qHTS to identify gynecologic anti-cancer compounds using libraries of approved drugs and bioactive compounds (AID 1345084); note: nearly all actives have a fitted effect of over 55% in size
C33A = settings: Gynecologic cancer cell panel viability, ATPlite luminescence, 48 h; series mostly up to 57.5 µM
Summary of the method: (§1)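 Cells, 1,000 per well, plated 16 h, then exposed 48 h at 37 C to compounds. Viability by ATPlite luminescence after 15 min at room temperature.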

CAOV3 = settings: Gynecologic cancer cell panel viability, ATPlite luminescence, 48 h; series mostly up to 57.5 µM
Summary of the method: as §1

CASKI = settings: Gynecologic cancer cell panel viability, ATPlite luminescence, 48 h; series mostly up to 57.5 µM
Summary of the method: as §1

Es-2 = settings: Gynecologic cancer cell panel viability, ATPlite luminescence, 48 h; series mostly up to 57.5 µM
Summary of the method: as §1

HeLa = settings: Gynecologic cancer cell panel viability, ATPlite luminescence, 48 h; series mostly up to 57.5 µM
Summary of the method: as §1

Hek293T = settings: Gynecologic cancer cell panel viability, ATPlite luminescence, 48 h, control line for the selectivity index; series mostly up to 57.5 µM
Summary of the method: as §1

JEG-3 = settings: Gynecologic cancer cell panel viability, ATPlite luminescence, 48 h; series mostly up to 57.5 µM
Summary of the method: as §1

OV90 = settings: Gynecologic cancer cell panel viability, ATPlite luminescence, 48 h; series mostly up to 57.5 µM
Summary of the method: as §1

PA-1 = settings: Gynecologic cancer cell panel viability, ATPlite luminescence, 48 h; series mostly up to 57.5 µM
Summary of the method: as §1

SKOV3 = settings: Gynecologic cancer cell panel viability, ATPlite luminescence, 48 h; series mostly up to 57.5 µM
Summary of the method: as §1

Tov-21-G = settings: Gynecologic cancer cell panel viability, ATPlite luminescence, 48 h; series mostly up to 57.5 µM
Summary of the method: as §1

Tov112D = settings: Gynecologic cancer cell panel viability, ATPlite luminescence, 48 h; series mostly up to 57.5 µM
Summary of the method: as §1

Measured: Potency

C/C=C/C=C/[C@@H]1O[C@](O)([C@H](CC)C(=O)NC/C=C/C=C(\C)[C@@H](OC)[C@@H](C)C2OC(/C=C/C=C/C=C(\C)C(=O)c3c(O)cc[nH]c3=O)[C@H](O)[C@@H]2O)[C@H](O)[C@H](O)C1(C)C (stereo partly specified)
inactive: all assays above

O=C(CCc1ccccc1)N1CCC(O)(Cn2cnc3cc(Cl)ccc3c2=O)CC1
inactive: all assays above

C=C1CCC2C(C)(C(=O)OC)CCCC2(C)C1CCC(C)CC(=O)O (stereo unspecified)
inactive: all assays above

CC1=CC(=O)C2(OC3OC(C)C(O)C(OC(=O)/C=C/c4ccccc4)C3O)C=COC(OC3OC(CO)C(O)C(O)C3O)C12 (stereo unspecified)
inactive: all assays above

Cc1cc(C)c2c(N)c(C(=O)NCc3ccc(Cl)cc3)sc2n1
inactive: all assays above

C[C@H](C(=O)NC1CCCC1)N(C(=O)Cn1nnc(-c2ccc3c(c2)OCO3)n1)C1CCCCC1
inactive: all assays above

C=C1C[C@]23C[C@H]1CC[C@H]2C1=C[C@H]2OC(=O)[C@@](C)([C@H]1[C@@H]3C(=O)O)[C@H]2O
inactive: all assays above

COc1ccc(-n2[nH]c(=O)c3[nH]c4cc(Cl)ccc4c(=O)c3c2=O)c(C)c1
inactive: all assays above

O=C(O)COCCN1CCN([C@H](c2ccccc2)c2ccc(Cl)cc2)CC1
inactive: all assays above

CC(C)C(C#N)O[C@@H]1O[C@H](CO[C@@H]2O[C@@H](C)[C@H](O)[C@@H](O)[C@H]2O)[C@@H](O)[C@H](O)[C@H]1O (stereo partly specified)
inactive: all assays above

O=S(=O)(NC1CCC(c2cc(F)ccc2F)(S(=O)(=O)c2ccc(Cl)cc2)CC1)C(F)(F)F (stereo unspecified)
inactive: all assays above

O=C(O)CC(=O)OC[C@H]1O[C@@H](Oc2ccc3c(c2)OC[C@H]2c4cc5c(cc4O[C@@H]32)OCO5)[C@H](O)[C@@H](O)[C@@H]1O
inactive: all assays above

C/C=C/C(O)C1OC(=O)CC1Nc1ccc(C(=O)O)cc1 (stereo unspecified)
inactive: all assays above

From PubChem BioAssay (NCATS)
